# According to PubChem BioAssay AID651821 (The Scripps Research Institute Molecular Screening Center, 2012):
# Screen size: about 370,000 compounds; about 4,700 (1.3%) were called active. Only a selection was taken, and actives are over-represented in it overall. Values without a mark were called inactive.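 Rule for the calls: active = inhibition above the plate cutoff, the mean of all test compounds on that plate plus 3 SD (cut at about 35% in these data); inactive = the rest.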
# Test: binders of r(CAG) RNA repeats, primary screen, biochemical, fluorescence (AID 651821);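 note: 0% = DMSO alone and 100% = 100 µM mitoxantrone as full dye displacement; higher means more dye released from RNA so lower well fluorescence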
# Settings: r(CAG) RNA repeat, TO-PRO-1 dye displacement fluorescence; at 3 µM; active compounds read high
row,SMILES,inhibition
1,CCC(=O)Nc1ccc2c(c1)C(=O)N(C)[C@@H]1CC[C@@H](CC(=O)NCCc3ccccc3)O[C@H]1CO2,0.85%
2,O=C(Nc1nonc1-c1ccc(Cl)cc1)c1ccco1,-0.35%
3,COc1ccccc1C(=O)NCCC(=O)NN1C(=O)NC2(CCCCC2)C1=O,-4.93%
4,Cc1cc(C)cc(Oc2c(C(F)(F)F)oc3cc(OCC(=O)O)ccc3c2=O)c1,44.4% (active)
5,COc1cc(/C=C/C(=O)O)cc(S(=O)(=O)Nc2ccccc2C(=O)NCCc2ccccc2)c1OC,31.7%
6,CCN(CCCNC(=O)C1CCN(S(=O)(=O)c2cnc[nH]2)CC1)c1ccccc1,1.6%
7,Cc1nc2cc(NC(=O)CSc3nc4c(C)cccc4cc3C#N)ccc2s1,2.03%
8,COc1cc(NS(=O)(=O)c2ccc(N/C=C(\C=O)c3nc4cc(Cl)ccc4o3)cc2)nc(OC)n1,60.3% (active)
9,CCCCNc1cccc2c1S(=O)(=O)N[C@@H](C)CO2,0.84%
10,Cc1noc(C)c1NC(=O)Nc1ccc2c(c1)C(=O)N([C@H](C)CO)C[C@H](C)[C@H](CN(C)Cc1ccncc1)OCCCC[C@@H](C)O2,6.45%
11,Cc1ccc(S(=O)(=O)N2CCN(C(=O)c3ccccc3-c3nc4ccccc4s3)CC2)c(C)c1,-1.03%
12,CCOC(=O)[C@]12CCCC=C1N(CCCOC)C(=O)[C@@H]2CC(=O)N1CCOCC1,0.28%
13,Cc1csc(CN(C)C(=O)CC2C(=O)NCCN2CC(C)(C)C)n1 (stereo not drawn),-3.94%
14,COC(=O)C1CN(CC(C)C)CCS(=O)(=O)N1Cc1ccc(C)cc1 (stereo not drawn),2.99%
15,CCOC(=O)C1=CC[C@@H](c2ccccc2)N(S(=O)(=O)c2ccc(C)cc2)[C@H]1c1ccc(CC)cc1,2.92%
16,O=C(N1CCOCC1)N1CC[C@H]2[C@H](CCCN2Cc2ccc(F)cc2)C1,-0.35%
17,Nc1[nH]c(C(=O)c2ccc(Br)cc2)c(-c2ccc3c(c2)OCO3)c1C(=O)NCCc1c[nH]c2ccccc12,14.8%
18,O=c1ccc2c(-c3ccccc3S(=O)(=O)O)c3ccc(O)c(O)c3oc-2c1O,66.8% (active)
19,C=CC[C@]12C[C@@]3(O[C@H](c4ccc(C(F)(F)F)cc4)N=C3C[C@H](c3ccc(OC)cc3)[C@H]1C)N(C1CCN(Cc3ccccc3)CC1)C2=O,5.05%
20,Cc1c(Cl)cccc1NC(=O)CC1SC(=NCC2CCCO2)NC1=O (stereo not drawn),-0.81%
21,COc1ccc(/C=C2\CC3(OC(C)=O)CCCN2C3)cc1 (stereo not drawn),-0.3%
22,CC(=O)Nc1ccc(-c2csc(NC(=O)Nc3ccccc3)n2)cc1,53.7% (active)
23,C=CCc1ccc(OCC(O)CN2CCN(Cc3ccccc3)CC2)c(OC)c1 (stereo not drawn),-8.04%
